Reference: PubChem BioAssay (Tox21)
Where “and” joins values, the source holds several entries; their conditions need not be identical. Equal values may be shown once. Inconclusive results are not listed. A call without a number means that no potency is given here. Calls of active or inactive are those of the source. Unless noted, the call rests on the fitted dose curve; in most records, active means well fitted curve in the direction sought with a large enough effect in the repeat runs; inconclusive means weak or mixed curves; inactive means no such curve, though single readings can be large; an effect the other way counts as inactive or inconclusive.

Key:
[1] = qHTS assay to identify small molecule antagonists of the estrogen receptor alpha (ER-alpha) signaling pathway using the BG1 cell line in the presence of 0.1 nM 17-beta-estradiol - cell viability counter screen (AID 1259241); further: nearly all actives have a fitted effect of over 40% in size
Method in brief: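 Cells were plated and left 24 hr, compounds in DMSO were pinned in, 17beta-estradiol was added to 0.1 nM final, and after 22 hr CellTiter-Fluor reagent was added for 30 min before fluorescence was read.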

[2] = qHTS assay to identify small molecule antagonists of the androgen receptor (AR) signaling pathway using the MDA cell line in the presence of 0.5 nM R1881 - cell viability counter screen (AID 1259242); further: nearly all actives have a fitted effect of over 45% in size
Method in brief: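 Fluorescence from CellTiter-Fluor, which reports protease activity of live cells, was read 30 min after reagent addition to MDA-kb2 cells that had been incubated 16 hr with compound and 0.5 nM R1881.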

[3] = target: Estrogen receptor (Homo sapiens) (UniProt P03372); assay: qHTS assay to identify small molecule antagonists of the estrogen receptor alpha (ER-alpha) signaling pathway using the BG1 cell line in the presence of 0.1 nM 17-beta-estradiol (AID 1259244); further: nearly all actives have a fitted effect of over 50% in size
Chain of Estrogen receptor (Homo sapiens) (P03372 whole entry, looked up): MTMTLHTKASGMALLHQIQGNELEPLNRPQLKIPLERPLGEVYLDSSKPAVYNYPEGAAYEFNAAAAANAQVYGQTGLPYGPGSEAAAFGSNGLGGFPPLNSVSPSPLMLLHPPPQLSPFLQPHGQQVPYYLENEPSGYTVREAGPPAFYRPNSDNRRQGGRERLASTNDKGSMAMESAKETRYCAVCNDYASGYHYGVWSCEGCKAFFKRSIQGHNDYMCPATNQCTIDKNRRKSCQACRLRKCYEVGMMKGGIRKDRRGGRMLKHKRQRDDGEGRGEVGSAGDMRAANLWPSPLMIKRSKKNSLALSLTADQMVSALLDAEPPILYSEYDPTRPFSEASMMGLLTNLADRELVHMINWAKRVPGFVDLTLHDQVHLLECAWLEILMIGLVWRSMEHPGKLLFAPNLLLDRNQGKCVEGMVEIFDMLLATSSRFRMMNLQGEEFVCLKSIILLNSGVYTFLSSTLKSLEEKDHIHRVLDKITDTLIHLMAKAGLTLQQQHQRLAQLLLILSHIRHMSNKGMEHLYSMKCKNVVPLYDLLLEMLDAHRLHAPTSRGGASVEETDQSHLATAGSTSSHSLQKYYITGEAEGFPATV
Method in brief: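 Quantitative high-throughput screen in VM7Luc4E2 cells: compound plus 0.1 nM E2 (final), 22 h, 37C, 5% CO2; ONE-Glo added, 30 min room temperature, luminescence measured.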

[4] = qHTS assay to identify small molecule HDAC inhibitors (AID 1259364); further: nearly all actives have a fitted effect of over 45% in size; further: potency means the concentration at half of the fitted maximal effect
Method in brief: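 Endogenous HDAC class I/II activity was measured in wild-type HCT-116 cells by HDAC-Glo luminescence after 2 h compound treatment.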

[5] = qHTS assay to identify small molecule HDAC inhibitors - cell viability counter screen (AID 1259365); further: series mostly up to about 92 µM; nearly all actives have a fitted effect of over 50% in size
Method in brief: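 Counter screen in wild-type HCT-116 cells: compounds dissolved in DMSO are pin-transferred onto overnight-plated cells and left 2hr at 37C. ATP-based CellTiter-Glo luminescence then measures viable cells.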

[6] = qHTS assay to identify small molecule agonists of the sonic hedgehog signaling (Shh) pathway - cell viability counter screen (AID 1259366); further: nearly all actives have a fitted effect of over 50% in size
Method in brief: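 Cells are plated at 2,000 per well and left 4hr at 37C, 5% CO2 before compound addition. After 23hr of treatment, CellTiter-Fluor reagent is added for 1hr at 37C and fluorescence is measured.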

[7] = qHTS assay to identify small molecule antagonists of the sonic hedgehog signaling (Shh) pathway - cell viability counter screen (AID 1259367); further: nearly all actives have a fitted effect of over 55% in size
Method in brief: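 Cells: 3T3 Gli1-Luc, 2,000/well, 4 hr pre-incubation. Compounds in DMSO, then conditioned medium. Incubation 24 hr, 37C, 5% CO2. CellTiter-Fluor at 23 hr, 1 hr, fluorescence.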

[8] = qHTS assay to identify small molecule agonists of the sonic hedgehog signaling (Shh) pathway (AID 1259368; calls by dose curve;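 further: NIH/3T3-derived 3T3Gli1-Luc cells carrying a stable Gli1-driven firefly luciferase reporter; series mostly up to about 92 µM; nearly all actives have a fitted effect of over 15% in size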)
Method in brief: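 Luminescent signal was taken as a measure of Gli1-controlled luciferase expression in stably transfected NIH/3T3-derived cells that had been treated for 24 hr with compounds delivered in DMSO.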

[9] = qHTS assay to identify small molecule antagonists of the sonic hedgehog signaling (Shh) pathway (AID 1259369; calls by dose curve; further: nearly all actives have a fitted effect of over 45% in size; further: potency means the concentration at half of the fitted maximal effect)
Method in brief: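 Screening used 3T3Gli1-Luc cells at 2,000 per well, compounds delivered in DMSO, and conditioned medium as agonist stimulus; plates incubated 24hr at 37 C and 5% CO2 before a 30min luciferase step.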

[10] = qHTS assay to identify small molecule agonists of the androgen receptor (AR) signaling pathway in the presence of an antagonist - cell viability counter screen (AID 1259379);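 further: MDA-kb2 human breast cancer cells carrying an MMTV luciferase reporter; series mostly up to about 92 µM; nearly all actives have a fitted effect of over 25% in size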
Method in brief: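 In MDA-kb2 cells (human breast carcinoma, MMTV-luciferase), compounds at 15 concentrations plus 3.0uM nilutamide; 16 hr, 37C, 0% CO2; CellTiter-Fluor fluorescence read for viability.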

[11] = qHTS assay to identify small molecule agonists of the estrogen receptor beta (ER-beta) signaling pathway - cell viability counter screen (AID 1259380); further: nearly all actives have a fitted effect of over 30% in size; further: potency means the concentration at half of the fitted maximal effect
Method in brief: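 Viability of ER-beta-UAS-bla HEK293T cells was determined by CellTiter-Glo luminescence following 16 hr treatment with test compounds at 37C.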

[12] = qHTS assay to identify small molecule antagonists of the estrogen receptor beta (ER-beta) signaling pathway - cell viability counter screen (AID 1259382); further: nearly all actives have a fitted effect of over 55% in size; further: potency means the concentration at half of the fitted maximal effect
Method in brief: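 Tox21 10K library tested in qHTS format on ER-beta-bla HEK293T cells stimulated with 1nM E2; 16 hr treatment at 37C. Same-well CellTiter-Glo luminescence served as the cell viability measure.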

[13] = target: Estrogen receptor (Homo sapiens) (UniProt P03372); assay: qHTS assay to identify small molecule agonists of the estrogen receptor alpha (ER-alpha) signaling pathway in the presence of an antagonist (AID 1259383; calls by dose curve; further: top concentration of the series differs between compounds; nearly all actives have a fitted effect of over 15% in size)
Method in brief: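 In VM7Luc4E2 cells, 4,000 per well, compounds at 15 concentrations were co-incubated 22hr at 37C with 10.0nM final ICI-182,780. Luminescence from the stably transfected 4×ERE-luciferase reporter was recorded 30min after ONE-Glo addition.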

[14] = target: Thyrotropin receptor (Homo sapiens) (UniProt P16473); assay: qHTS assay to identify small molecule antagonists of the thyroid stimulating hormone receptor (TSHR) signaling pathway (AID 1259385; calls by dose curve; further: nearly all actives have a fitted effect of over 20% in size)
Chain of Thyrotropin receptor (Homo sapiens) (P16473 whole entry, looked up): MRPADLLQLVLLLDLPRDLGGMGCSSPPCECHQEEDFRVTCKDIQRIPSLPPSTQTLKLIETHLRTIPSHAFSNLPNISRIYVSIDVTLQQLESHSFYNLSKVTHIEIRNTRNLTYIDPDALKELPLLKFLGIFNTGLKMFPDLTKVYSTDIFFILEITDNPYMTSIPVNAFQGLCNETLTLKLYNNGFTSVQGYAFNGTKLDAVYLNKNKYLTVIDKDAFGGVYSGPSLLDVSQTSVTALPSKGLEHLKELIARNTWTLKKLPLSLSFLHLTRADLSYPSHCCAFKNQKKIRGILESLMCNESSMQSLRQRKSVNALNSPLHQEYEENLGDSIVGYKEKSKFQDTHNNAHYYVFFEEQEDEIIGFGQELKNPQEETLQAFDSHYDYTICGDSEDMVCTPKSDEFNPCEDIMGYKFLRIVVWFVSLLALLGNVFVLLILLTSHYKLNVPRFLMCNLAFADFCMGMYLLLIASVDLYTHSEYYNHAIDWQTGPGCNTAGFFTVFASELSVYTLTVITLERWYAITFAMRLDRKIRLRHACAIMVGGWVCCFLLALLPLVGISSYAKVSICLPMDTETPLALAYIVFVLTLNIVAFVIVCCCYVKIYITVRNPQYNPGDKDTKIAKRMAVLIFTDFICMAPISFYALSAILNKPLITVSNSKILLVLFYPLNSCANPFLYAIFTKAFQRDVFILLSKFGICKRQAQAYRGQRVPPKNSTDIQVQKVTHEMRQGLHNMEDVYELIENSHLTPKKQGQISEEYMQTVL
Method in brief: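 Antagonist mode: compound-treated TSHR-expressing HEK293 cells were stimulated with 1.5 ng/mL TSH (final) in presence of Ro20-1724 for 30 min at RT. HTRF cAMP detection after 1 h; each compound tested at 15 concentrations, triplicate.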

[15] = target: Estrogen receptor beta (Homo sapiens) (UniProt Q92731); assay: qHTS assay to identify small molecule agonists of the estrogen receptor beta (ER-beta) signaling pathway (AID 1259377; active means well fitted activation curve with a large enough effect in the signal ratio in the repeat runs, not every such curve was filed as active; the % refers to the signal ratio)
Chain of Estrogen receptor beta (Homo sapiens) (Q92731 whole entry, looked up, the tested form may be a part): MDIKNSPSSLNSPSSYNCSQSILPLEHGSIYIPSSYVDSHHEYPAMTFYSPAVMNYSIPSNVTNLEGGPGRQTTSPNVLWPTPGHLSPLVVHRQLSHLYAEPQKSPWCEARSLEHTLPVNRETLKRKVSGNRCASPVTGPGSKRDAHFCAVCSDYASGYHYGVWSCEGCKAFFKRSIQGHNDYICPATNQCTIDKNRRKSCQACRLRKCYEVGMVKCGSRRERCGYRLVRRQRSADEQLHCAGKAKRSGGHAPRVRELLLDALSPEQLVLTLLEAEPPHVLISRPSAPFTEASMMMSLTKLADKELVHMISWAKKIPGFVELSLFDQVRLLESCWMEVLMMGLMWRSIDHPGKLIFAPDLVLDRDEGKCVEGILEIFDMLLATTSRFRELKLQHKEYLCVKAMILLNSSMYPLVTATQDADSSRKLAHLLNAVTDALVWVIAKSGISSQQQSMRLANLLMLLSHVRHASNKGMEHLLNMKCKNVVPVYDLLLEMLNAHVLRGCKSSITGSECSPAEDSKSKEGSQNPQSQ
Method in brief: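 Agonist mode cell assay in GripTite HEK293T cells expressing an ER-beta fusion that drives beta-lactamase from an Upstream Activator Sequence; 16 hr compound exposure at 37C, then 2 h LiveBLAzer B/G FRET substrate at room temperature, fluorescence read-out.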

[16] = qHTS assay to identify small molecule agonists or antagonists of the thyroid stimulating hormone receptor (TSHR) signaling pathway - wild type cell line counter screen (AID 1259384; calls by dose curve)
Method in brief: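 Counter screen in untransfected Hek293: compounds (15-point titration, triplicate) plus phosphodiesterase inhibitor Ro20-1724 added after 18 h plating; 30 min RT. Intracellular cAMP via competitive d2/cryptate immunoassay, 1 h incubation.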

[17] = target: Estrogen receptor beta (Homo sapiens) (UniProt Q92731); assay: qHTS assay to identify small molecule antagonists of the estrogen receptor beta (ER-beta) signaling pathway (AID 1259378; active means well fitted inhibition curve with a large enough effect in the signal ratio in the repeat runs, not every such curve was filed as active; the % refers to the signal ratio)
Method in brief: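 Antagonist mode: compounds added to beta-lactamase reporter HEK293T ER-beta-UAS cells stimulated with E2 (1nM final), 16 hr at 37C. LiveBLAzer B/G FRET substrate, 2 hours room temperature, fluorescence read-out.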

Row | Compound | Potency [1] | Potency [2] | Potency [3] | Potency [4] | Potency [5] | Potency [6] | Potency [7] | Potency [8] | Potency [9] | Potency [10] | Potency [11] | Potency [12] | Potency [13] | Potency [14] | Potency [15] | outcome [16] | Potency [17]
1 | CC(C)c1ccc(OP(=O)(Oc2ccc(C(C)C)cc2)Oc2ccc(C(C)C)cc2)cc1 | inactive | inactive | inactive | inactive | inactive | inactive | inactive | inactive | 13.8 µM (active) and 12.2 µM (active) and 15.3 µM (active) | inactive | 21.8 µM (active) and 27.3 µM (active) and 21.7 µM (active) | 27.5 µM (active) and 30.6 µM (active) | inactive | inactive | – | – | –
2 | CCCCCCCCCCCCN(C)C | inactive | inactive | inactive | inactive | inactive | inactive | inactive | inactive | – | inactive | inactive | inactive | inactive | inactive | inactive | inactive | –
3 | CCCC[N+](CCCC)(CCCC)CCCC | inactive | inactive | inactive | inactive | inactive | inactive | – | inactive | inactive | – | inactive | inactive | inactive | – | – | – | –
4 | C=CC(=O)OCC | inactive | inactive | inactive | inactive | inactive | – | inactive | inactive | – | inactive | inactive | inactive | inactive | inactive | – | inactive | –
5 | Cc1nnc(-c2ccccc2)c(=O)n1N | inactive | inactive | inactive | inactive | inactive | inactive | inactive | inactive | inactive | inactive | inactive | inactive | inactive | inactive | inactive | – | –
6 | CCC[N+](CCC)(CCC)CCC | inactive | inactive | inactive | inactive | inactive | inactive | inactive | inactive | inactive | inactive | inactive | inactive | inactive | – | – | – | –
7 | O=C(Cc1ccccc1)c1ccccc1 | inactive | inactive | inactive | 27.3 µM (active) | inactive | – | inactive | inactive | inactive | inactive | inactive | inactive | inactive | inactive | – | inactive | –
8 | CCCBr | inactive | inactive | inactive | inactive | inactive | inactive | inactive | inactive | – | inactive | inactive | inactive | inactive | – | – | inactive | –
9 | OCCSSCCO | inactive | inactive | inactive | inactive | inactive | inactive | inactive | inactive | inactive | inactive | inactive | inactive | inactive | – | – | – | –
10 | C1CS1 | inactive | inactive | inactive | inactive | inactive | inactive | inactive | inactive | – | inactive | inactive | inactive | inactive | inactive | – | inactive | –
11 | CCCCCCCCCCCCCCCl | inactive | inactive | inactive | inactive | inactive | – | inactive | inactive | – | inactive | inactive | inactive | inactive | inactive | – | – | –
12 | CCCSP(=S)(OCC)Oc1ccc(SC)cc1 (configuration not stated) | inactive | inactive | inactive | inactive | inactive | inactive | inactive | inactive | 61.1 µM (active) | inactive | inactive | inactive | inactive | inactive | inactive | inactive | –
13 | C=C(C)C(=O)OCCCCOC(=O)C(=C)C | inactive | inactive | inactive | inactive | inactive | inactive | inactive | inactive | – | inactive | inactive | inactive | inactive | – | inactive | inactive | –
14 | NNCCO | inactive | inactive | inactive | inactive | inactive | inactive | inactive | inactive | inactive | inactive | inactive | inactive | inactive | inactive | – | – | inactive
15 | O=C(Cc1ccccc1)OCCc1ccccc1 | inactive | inactive | inactive | inactive | inactive | – | inactive | inactive | inactive | inactive | inactive | inactive | inactive | inactive | inactive | inactive | inactive
16 | CC(C)OC(=O)Cc1ccccc1 | inactive | inactive | inactive | inactive | inactive | inactive | inactive | inactive | inactive | inactive | inactive | inactive | inactive | inactive | – | inactive | –
17 | CC(Oc1cc(Cl)c(Cl)cc1Cl)C(=O)O (configuration not stated) | inactive | inactive | inactive | inactive | inactive | inactive | inactive | inactive | – | inactive | – | – | inactive | inactive | inactive | inactive | –
18 | CCCCC(CC)COC(=O)c1c(Br)c(Br)c(Br)c(Br)c1C(=O)OCC(CC)CCCC (configuration not stated) | inactive | inactive | inactive | inactive | inactive | inactive | inactive | inactive | inactive | inactive | inactive | inactive | inactive | inactive | inactive | inactive | –
